Experimental data as given in PubChem BioAssay (Tox21).
Where “and” joins values, the source holds several entries; their conditions need not be identical. Equal entries are not always repeated. Records with an inconclusive call do not appear. A structure can be active in one record and inactive in another. Calls of active or inactive are those of the source. Unless noted, the call rests on the fitted dose curve. Starred links: 1 amine or outer side, 2 acyl side, 3 side chain; linkers in the order of their positions; H or OH if unused. Positions of bridges follow the written chain, without caps; N, C: chain ends. Non-standard residues stand in square brackets, D forms with d. Residues, ends and D or L forms follow the SMILES beside them. Chains are numbered I, II in the order given. Actinocin(9to1) = Cc1c2oc3c(C)ccc(C(=O)[*:1])c3nc-2c(C(=O)[*:2])c(N)c1=O; NMeV = CN[C@H](C(=O)O)C(C)C; Sar = CNCC(=O)O

Tests used:
[1] = qHTS assay to identify small molecule antagonists of the sonic hedgehog signaling (Shh) pathway (AID 1259369); further: nearly all actives have a fitted effect of over 45% in size; further: potency means the concentration at half of the fitted maximal effect
Outline: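 Inhibition of Shh signalling is measured as reduced Gli1-response-element firefly luciferase output in an NIH/3T3-derived stable reporter clone stimulated with conditioned medium for 24hr.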

[2] = biological target: Estrogen receptor beta (Homo sapiens) (UniProt Q92731); assay: qHTS assay to identify small molecule agonists of the estrogen receptor beta (ER-beta) signaling pathway (AID 1259377; active means well fitted activation curve with a large enough effect in the signal ratio in the repeat runs, not every such curve was filed as active; the % refers to the signal ratio)
Estrogen receptor beta (Homo sapiens), sequence (Q92731 whole entry, looked up): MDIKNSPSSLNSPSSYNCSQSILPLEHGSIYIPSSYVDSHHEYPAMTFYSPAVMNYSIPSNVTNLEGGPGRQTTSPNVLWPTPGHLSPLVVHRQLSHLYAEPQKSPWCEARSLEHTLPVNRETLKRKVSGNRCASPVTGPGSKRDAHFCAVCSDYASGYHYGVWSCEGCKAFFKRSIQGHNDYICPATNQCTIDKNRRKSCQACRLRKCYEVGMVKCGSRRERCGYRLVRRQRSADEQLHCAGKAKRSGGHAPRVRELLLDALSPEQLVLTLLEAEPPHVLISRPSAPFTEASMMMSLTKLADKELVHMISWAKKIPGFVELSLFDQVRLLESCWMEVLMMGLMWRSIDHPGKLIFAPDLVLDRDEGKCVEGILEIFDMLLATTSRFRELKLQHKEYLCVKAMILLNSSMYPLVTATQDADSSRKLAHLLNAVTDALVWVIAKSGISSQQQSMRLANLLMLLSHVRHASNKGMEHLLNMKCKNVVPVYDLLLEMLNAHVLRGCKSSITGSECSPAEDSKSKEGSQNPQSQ
Outline: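 Reporter cells (HEK293T, ER-beta-UAS-bla) receive compounds or DMSO after a 6 hr pre-incubation. They then incubate 16 hr at 37C/5% CO2, and fluorescence from LiveBLAzer B/G substrate is measured after 2 hours at room temperature.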

[3] = biological target: Estrogen receptor beta (Homo sapiens) (UniProt Q92731); assay: qHTS assay to identify small molecule antagonists of the estrogen receptor beta (ER-beta) signaling pathway (AID 1259378; active means well fitted inhibition curve with a large enough effect in the signal ratio in the repeat runs, not every such curve was filed as active; the % refers to the signal ratio; further: potency means the concentration at half of the fitted maximal effect)
Outline: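 ER-beta-UAS-bla HEK293T cells in 2% charcoal-stripped FBS medium treated with compound plus 1nM final 17-beta-estradiol for 16 hr at 37C. Beta-lactamase reporter read by FRET substrate fluorescence after 2 hours at room temperature.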

[4] = qHTS assay to identify small molecule agonists of the androgen receptor (AR) signaling pathway in the presence of an antagonist - cell viability counter screen (AID 1259379; active means well fitted curve in the direction sought with a large enough effect in the repeat runs; an effect the other way counts as inactive or inconclusive; further: nearly all actives have a fitted effect of over 25% in size; further: potency means the concentration at half of the fitted maximal effect;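 on activity change, negative = cytotoxicity: MDA-kb2 human breast cancer cells carrying an MMTV luciferase reporter; series mostly up to about 92 µM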)
Outline: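 Fluorescence from CellTiter-Fluor, added after 15 hr and read 1 hr later, gave cell viability. Cells were MDA-kb2 exposed to compounds (15 concentrations) in the presence of 3.0uM nilutamide at 37C, 0% CO2.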

[5] = qHTS assay to identify small molecule agonists of the estrogen receptor beta (ER-beta) signaling pathway - cell viability counter screen (AID 1259380; active means well fitted curve in the direction sought with a large enough effect in the repeat runs; an effect the other way counts as inactive or inconclusive; further: nearly all actives have a fitted effect of over 30% in size; further: potency means the concentration at half of the fitted maximal effect)
Outline: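 Same-well viability counter screen. Cells: ER-beta-UAS-bla HEK293T, plated 6 hr before compound, in 2% charcoal-stripped FBS. Compound exposure 16 hr, 37C; viability by CellTiter-Glo luminescence after 30 min at room temperature.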

[6] = qHTS assay to identify small molecule antagonists of the estrogen receptor beta (ER-beta) signaling pathway - cell viability counter screen (AID 1259382; active means well fitted curve in the direction sought with a large enough effect in the repeat runs; an effect the other way counts as inactive or inconclusive; further: nearly all actives have a fitted effect of over 55% in size; further: potency means the concentration at half of the fitted maximal effect; on activity change, negative = cytotoxicity: series mostly up to about 92 µM)
Outline: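 Following a 6 hr plating period, HEK293T cells carrying a UAS-driven beta-lactamase reporter under ER-beta control received compounds and 1nM E2 (final). After 16 hr at 37C and 2 hr substrate loading, CellTiter-Glo luminescence indicated viability.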

[7] = biological target: Estrogen receptor (Homo sapiens) (UniProt P03372); assay: qHTS assay to identify small molecule agonists of the estrogen receptor alpha (ER-alpha) signaling pathway in the presence of an antagonist (AID 1259383); further: top concentration of the series differs between compounds; nearly all actives have a fitted effect of over 15% in size
Estrogen receptor (Homo sapiens), sequence (P03372 whole entry, looked up): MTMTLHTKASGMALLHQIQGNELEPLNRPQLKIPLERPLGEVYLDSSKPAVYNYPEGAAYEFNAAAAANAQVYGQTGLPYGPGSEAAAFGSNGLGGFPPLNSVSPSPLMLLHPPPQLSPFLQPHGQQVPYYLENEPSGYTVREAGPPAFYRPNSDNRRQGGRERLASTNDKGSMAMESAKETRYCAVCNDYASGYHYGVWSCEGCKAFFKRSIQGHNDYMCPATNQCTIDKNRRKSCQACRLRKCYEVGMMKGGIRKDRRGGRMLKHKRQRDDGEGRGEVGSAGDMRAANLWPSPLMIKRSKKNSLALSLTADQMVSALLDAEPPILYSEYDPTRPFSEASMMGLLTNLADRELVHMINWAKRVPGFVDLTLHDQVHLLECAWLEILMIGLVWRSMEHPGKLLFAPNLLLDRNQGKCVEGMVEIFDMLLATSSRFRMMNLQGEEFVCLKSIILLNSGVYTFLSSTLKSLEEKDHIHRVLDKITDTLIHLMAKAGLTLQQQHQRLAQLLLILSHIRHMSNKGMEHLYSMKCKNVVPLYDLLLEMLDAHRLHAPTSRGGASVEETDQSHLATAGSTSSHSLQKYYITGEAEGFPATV
Outline: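 Cells are hormone-deprived for 5 days (charcoal-stripped FBS, no phenol red), plated for 24hr, spiked with 10.0nM ICI-182,780, then dosed at 15 concentrations. After 22hr at 37C, ONE-Glo luminescence reports ERE-luciferase activity.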

[8] = qHTS assay to identify small molecule agonists or antagonists of the thyroid stimulating hormone receptor (TSHR) signaling pathway - wild type cell line counter screen (AID 1259384)
Outline: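 Wild-type Hek293 cells, 800/well, 18 h at 37C, then compound with Ro20-1724 for 30 min RT. cAMP by HTRF (cAMP-d2/anti-cAMP cryptate), 1 h RT, fluorescence read. 15 concentrations, triplicates.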

[9] = biological target: Thyrotropin receptor (Homo sapiens) (UniProt P16473); assay: qHTS assay to identify small molecule antagonists of the thyroid stimulating hormone receptor (TSHR) signaling pathway (AID 1259385); further: nearly all actives have a fitted effect of over 20% in size
Thyrotropin receptor (Homo sapiens), sequence (P16473 whole entry, looked up): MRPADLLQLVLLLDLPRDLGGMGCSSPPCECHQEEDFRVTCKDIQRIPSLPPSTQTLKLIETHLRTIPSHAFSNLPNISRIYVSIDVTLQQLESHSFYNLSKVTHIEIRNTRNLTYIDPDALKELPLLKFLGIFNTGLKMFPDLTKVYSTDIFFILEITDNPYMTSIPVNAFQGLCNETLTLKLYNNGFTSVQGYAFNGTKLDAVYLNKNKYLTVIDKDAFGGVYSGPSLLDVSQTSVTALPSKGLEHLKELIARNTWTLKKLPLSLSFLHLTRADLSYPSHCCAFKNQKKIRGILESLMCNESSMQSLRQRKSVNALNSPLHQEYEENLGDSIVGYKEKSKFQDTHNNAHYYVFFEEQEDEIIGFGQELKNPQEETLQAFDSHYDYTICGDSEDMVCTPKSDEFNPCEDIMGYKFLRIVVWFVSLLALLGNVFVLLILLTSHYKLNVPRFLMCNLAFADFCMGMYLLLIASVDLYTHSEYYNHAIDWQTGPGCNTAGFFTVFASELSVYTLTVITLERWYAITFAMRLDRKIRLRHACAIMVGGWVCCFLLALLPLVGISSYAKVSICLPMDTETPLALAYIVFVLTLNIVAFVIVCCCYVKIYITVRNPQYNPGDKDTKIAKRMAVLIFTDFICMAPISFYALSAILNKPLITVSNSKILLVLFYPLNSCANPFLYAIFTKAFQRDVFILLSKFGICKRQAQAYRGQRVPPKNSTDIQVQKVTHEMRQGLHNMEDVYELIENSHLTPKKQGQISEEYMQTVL
Outline: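 TSHR-HEK293 cells (800/well) plated 18 h, then compounds with Ro20-1724 and TSH at 1.5 ng/mL final, 30 min at room temperature. cAMP quantified by HTRF (cAMP-d2/anti-cAMP-cryptate, 1 h); 15 concentrations in triplicate.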

[10] = biological target: Androgen receptor (Homo sapiens) (UniProt P10275); assay: qHTS assay to identify small molecule agonists of the androgen receptor (AR) signaling pathway in the presence of an antagonist (AID 1259381); further: nearly all actives have a fitted effect of over 15% in size; further: potency means the concentration at half of the fitted maximal effect
Androgen receptor (Homo sapiens), sequence (P10275 whole entry, looked up): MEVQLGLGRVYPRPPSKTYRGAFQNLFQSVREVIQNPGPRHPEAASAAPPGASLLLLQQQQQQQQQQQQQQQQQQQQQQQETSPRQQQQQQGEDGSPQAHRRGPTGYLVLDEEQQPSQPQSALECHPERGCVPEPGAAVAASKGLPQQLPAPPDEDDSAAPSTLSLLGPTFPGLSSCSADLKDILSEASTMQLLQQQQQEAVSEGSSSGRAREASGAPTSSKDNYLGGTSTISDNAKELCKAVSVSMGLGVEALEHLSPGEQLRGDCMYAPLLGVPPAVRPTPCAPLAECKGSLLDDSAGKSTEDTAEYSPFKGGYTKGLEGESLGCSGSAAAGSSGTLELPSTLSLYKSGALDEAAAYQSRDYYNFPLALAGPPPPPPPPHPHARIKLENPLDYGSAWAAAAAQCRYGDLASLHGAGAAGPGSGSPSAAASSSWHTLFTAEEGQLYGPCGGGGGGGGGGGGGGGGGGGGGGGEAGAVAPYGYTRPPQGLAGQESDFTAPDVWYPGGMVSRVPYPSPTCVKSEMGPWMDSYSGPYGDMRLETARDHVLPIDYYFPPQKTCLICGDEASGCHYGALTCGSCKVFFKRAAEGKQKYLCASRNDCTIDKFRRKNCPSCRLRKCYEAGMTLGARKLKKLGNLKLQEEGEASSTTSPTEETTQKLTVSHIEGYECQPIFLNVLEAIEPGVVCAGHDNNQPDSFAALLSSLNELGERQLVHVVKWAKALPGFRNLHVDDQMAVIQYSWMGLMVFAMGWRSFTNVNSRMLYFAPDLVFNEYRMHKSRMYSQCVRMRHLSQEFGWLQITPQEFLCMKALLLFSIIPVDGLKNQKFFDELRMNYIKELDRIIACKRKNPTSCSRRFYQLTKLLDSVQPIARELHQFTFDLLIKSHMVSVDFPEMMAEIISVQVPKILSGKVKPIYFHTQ
Outline: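 Cells are MDA-kb2 (human breast carcinoma, MMTV-luc, AR/GR responsive). Nilutamide is present at 3.0uM final throughout; compounds are added at 15 concentrations and incubated 16hr at 37C before ONE-Glo luminescence detection.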
On the % scale 0 is the no-effect control and ±100 the full control effect.

Cc1cccc([N+](=O)[O-])c1C(=O)O
inactive: Potency [1] | outcome [2] | Potency [3] | Potency [4] | Potency [5] | Potency [6] | Potency [7] | Potency [8] | Potency [9]

CC(=O)C1=C(C)[C@@H]2C[C@@]3(C1)[C@H](C)CC[C@H]3C2(C)C
inactive: Potency [1] | outcome [2] | Potency [3] | Potency [4] | Potency [5] | Potency [6] | Potency [7] | Potency [8]

Nc1ccc(O)cc1
63.5 µM (active) and inactive: Potency [6]
7.99 µM (active) and inactive: Potency [1]
inactive: outcome [2] | Potency [3] | Potency [5] | Potency [7] | Potency [8] | Potency [9]
56.6 µM (active) and inactive: Potency [4]
5.04 µM (active) and inactive: Potency [10]

O=C(O)c1cc(Cl)cc(Cl)c1
inactive: Potency [1] | outcome [2] | Potency [3] | Potency [4] | Potency [5] | Potency [6] | Potency [7] | Potency [8] | Potency [9]

Cc1c2oc3c(C)ccc(C(=O)N[C@@H]4C(=O)N[C@H](C(C)C)C(=O)N5CCC[C@H]5C(=O)N(C)CC(=O)N(C)[C@@H](C(C)C)C(=O)O[C@@H]4C)c3nc-2c(C(=O)N[C@@H]2C(=O)N[C@H](C(C)C)C(=O)N3CCC[C@H]3C(=O)N(C)CC(=O)N(C)[C@@H](C(C)C)C(=O)O[C@@H]2C)c(N)c1=O (I: T[dV]P[Sar][NMeV] / II: T[dV]P[Sar][NMeV]; ester I:1-I:C, II:1-II:C; linker I:N-II:N via Actinocin(9to1))
active: Potency [1] 0.0021 µM | Potency [3] 0.0266 µM | Potency [4] 10.6 µM
inactive: outcome [2] | Potency [5] | Potency [10] | Potency [6] | Potency [7]

CC(C)CCOCc1ccccc1
inactive: Potency [1] | outcome [2] | Potency [3] | Potency [4] | Potency [5] | Potency [10] | Potency [6] | Potency [7] | Potency [9]

NC(=Nc1ccccc1)Nc1ccccc1
active: Potency [1] 2.43 µM
inactive: outcome [2] | Potency [3] | Potency [4] | Potency [5] | Potency [6] | Potency [7] | Potency [8] | Potency [9]

C=C(C)C(=O)O
inactive: Potency [1] | outcome [2] | Potency [3] | Potency [4] | Potency [5] | Potency [6] | Potency [7]

O=C(O)Cn1cnnn1
inactive: Potency [1] | outcome [2] | Potency [3] | Potency [4] | Potency [5] | Potency [10] | Potency [6] | Potency [7] | Potency [8] | Potency [9]

CCN(CC)C(=O)Nc1ccc(OCC(O)CNC(C)(C)C)c(C(C)=O)c1 (configuration not stated)
inactive: Potency [1] | outcome [2] | Potency [3] | Potency [4] | Potency [5] | Potency [10] | Potency [6] | Potency [7] | Potency [8] | Potency [9]

Clc1ccc2c(c1)C(N1CCNCC1)=Nc1ccccc1O2
inactive: Potency [1] | outcome [2] | Potency [3] | Potency [6] | Potency [7] | Potency [8] | Potency [9]
active: Potency [4] 61.1 µM and 29.8 µM | Potency [5] 30.6 µM and 23.7 µM

OCCN1CCNCC1
inactive: Potency [1] | outcome [2] | Potency [3] | Potency [4] | Potency [5] | Potency [6] | Potency [7] | Potency [8] | Potency [9]

CCOc1ccccc1C(N)=O
inactive: Potency [1] | outcome [2] | Potency [3] | Potency [4] | Potency [5] | Potency [10] | Potency [6] | Potency [7] | Potency [9]

CC(C)(O)CCC(C)(C)O
inactive: Potency [1] | outcome [2] | Potency [3] | Potency [4] | Potency [5] | Potency [10] | Potency [6] | Potency [7] | Potency [9]

O=Cc1ccc(Cl)cc1
inactive: Potency [1] | outcome [2] | Potency [3] | Potency [4] | Potency [5] | Potency [10] | Potency [6] | Potency [9]

Nc1nc(=S)c2[nH]cnc2[nH]1
inactive: outcome [2] | Potency [3] | Potency [4] | Potency [10] | Potency [7] | Potency [8] | Potency [9]
active: Potency [1] 842 nM and 545 nM and 596 nM | Potency [5] 3.06 µM and 2.98 µM

O=C(O[C@@H]1Cc2c(O)cc(O)cc2O[C@@H]1c1cc(O)c(O)c(O)c1)c1cc(O)c(O)c(O)c1
active: Potency [1] 27.4 µM | Potency [4] 54.6 µM
inactive: outcome [2] | Potency [3] | Potency [5] | Potency [6] | Potency [7]

CCCCCCCCCCCCCCCCCl
inactive: activity change, negative = inhibition [1] 30% [at 19 µM] | activation [2] 1.06% [at 19 µM] | activity, negative = inhibition [3] 9.46% [at 19 µM] | activity change, negative = cytotoxicity [4] 1.7% [at 19 µM] | activity change, negative = cytotoxicity [5] 3.21% [at 19 µM] | activity change, negative = cytotoxicity [6] 3.31% [at 19 µM] | activation [7] -0.0791% [at 19 µM] | cAMP activity change [8] 0.656% [at 18.9 µM, stronger effect = higher value] | activity change, negative = inhibition [9] -1.34% [at 19 µM]

OCC(CO)N[C@H]1C[C@](O)(CO)[C@@H](O)[C@H](O)[C@H]1O
inactive: Potency [1] | outcome [2] | Potency [3] | Potency [4] | Potency [5] | Potency [10] | Potency [6] | Potency [7] | Potency [8] | Potency [9]

O=C1NCC2(CCN(CCc3ccccc3)CC2)O1
inactive: Potency [1] | outcome [2] | Potency [3] | Potency [4] | Potency [5] | Potency [6] | Potency [7] | Potency [8] | Potency [9]
